The target of one test is T1, Aspartate--tRNA(Asp/Asn) ligase (Mycobacterium tuberculosis (strain ATCC 25618 / H37Rv)) (UniProt P9WFW3). Note: in the data most compounds retested in dose-response had high values.
T1 sequence (whole entry): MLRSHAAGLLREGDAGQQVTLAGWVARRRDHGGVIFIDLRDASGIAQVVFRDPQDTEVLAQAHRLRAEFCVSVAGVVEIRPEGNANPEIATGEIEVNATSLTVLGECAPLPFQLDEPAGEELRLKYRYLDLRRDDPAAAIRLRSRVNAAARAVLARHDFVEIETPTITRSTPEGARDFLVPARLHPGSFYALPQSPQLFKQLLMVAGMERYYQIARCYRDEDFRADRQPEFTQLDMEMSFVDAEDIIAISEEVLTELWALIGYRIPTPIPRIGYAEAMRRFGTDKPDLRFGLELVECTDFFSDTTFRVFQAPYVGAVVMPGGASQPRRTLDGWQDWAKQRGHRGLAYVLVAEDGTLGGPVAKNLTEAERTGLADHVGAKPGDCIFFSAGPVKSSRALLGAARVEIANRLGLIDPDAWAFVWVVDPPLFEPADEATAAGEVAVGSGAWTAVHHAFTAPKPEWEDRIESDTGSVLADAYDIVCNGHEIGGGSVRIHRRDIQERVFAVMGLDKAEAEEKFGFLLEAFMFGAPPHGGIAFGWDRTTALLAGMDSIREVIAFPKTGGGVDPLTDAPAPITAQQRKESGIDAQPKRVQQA
Kind of test: Assay for Asp RNA synthetase-1 from Mycobacterium tuberculosis. Type of test: functional. On the set-up: scale not given: direction of the effect not stated beside the values. The conditions noted are these: 30 µM.
On to `CSCC(=O)N1CCCC(n2ccnc2C(C)C)C1` (stereo not given), for which the Percent Effect is -2.84%.

For `c1cnc2c(c1)cc(C1CCOCC1)n2CCN1CCOCC1`, the Percent Effect was 3.26%.

Turning to `CCc1nc(C2CCCN2C(=O)c2cc(C3CC3)[nH]n2)no1` (stereo not given), the Percent Effect is -7.78%.

For the molecule `CNS(=O)(=O)c1cccc(CNc2cc(C(F)(F)F)ccn2)c1`, the Percent Effect is -2.24%.

As to `CSCC(CCO)NC(=O)Nc1cc(C)ccc1C` (stereo not given), the Percent Effect is 6.04%.

Turning to `Fc1cc(CNCc2ccc3c(c2)CCO3)ccc1N1CCOCC1`, the Percent Effect is -1.01%.

Consider `CCn1cnnc1C1CCN(C(=O)c2cc3c(s2)CCC3)CC1`, for which the Percent Effect is -5.31%.

For the molecule `CN1CCOC(CNC(=O)CCCOc2ccccc2F)C1` (stereo not given), the Percent Effect is -5.14%.

Consider `Cc1csc(N2CCCN(Cc3noc(C)n3)CC2)n1`, for which the Percent Effect was found to be 1.56%.

For the molecule `O=C(c1cccnc1N1CCOCC1)N1CCCC1Cn1cccn1` (stereo not given), the Percent Effect was -2.94%.

Consider `O=C1CC(c2cccs2)c2snc(C(=O)O)c2N1` (stereo not given), for which the Percent Effect is -3.23%.

Consider `COc1cccc(CN2CCCC3(CCN(C(=O)c4ccco4)C3)C2)c1` (stereo not given), for which the Percent Effect stood at 0.0455%.

For the molecule `CCN1C(=O)CCC12CCCN(Cc1nccs1)CC2` (stereo not given), the Percent Effect is 2.52%.

As for `Cc1ccc(CNC(=O)NCc2csc(C)n2)cn1`, the Percent Effect is -3.34%.

As for `O=C(Cn1ccnc1)N1C[C@@H]2CC[C@H](Oc3ccccc3Cl)[C@@H]2C1`, the Percent Effect is -0.551%.

Take `CCc1nc(CN(C)C2CCN(CCS(C)(=O)=O)C2)no1` (stereo not given): the Percent Effect was 3.04%.

Regarding `O=C(CN1CCC(c2ccnn2CCO)CC1)NCc1cccs1`, the Percent Effect was -1.91%.

For `Cc1nnc(NCC2(c3ccc(Cl)cc3Cl)CCOCC2)c(C#N)c1C`, the Percent Effect is 1.93%.

With `COc1ccc(NC(=O)Cn2nc(C)c(C)cc2=O)cc1OC`, the Percent Effect is -0.123%.

For the molecule `CCc1noc(CNc2cc(F)ccc2OCC2CCCO2)n1` (stereo not given), the Percent Effect came out at 0.569%.

Turning to `CN(C)c1ccc(CN(CCCn2ccnc2)Cc2c[nH]cn2)cc1`, the Percent Effect is 0.194%.

Take `COCC1Cn2nnc(-c3cnn(C)c3)c2CN1Cc1ccc(C)s1` (stereo not given): the Percent Effect was 1.73%.

For the molecule `O=C1COC2(CCN(C(=O)c3ccco3)CC2)CN1Cc1ccccn1`, the Percent Effect is -2.5%.

In the case of `O=C(c1ccc(Br)o1)N1CCN(Cc2ccc(OC(F)(F)F)cc2)CC1`, the Percent Effect was -5.95%.

In the case of `O=C1N(CC2CC2)CCC12CCN(c1ncccn1)CC2`, the Percent Effect was 3.3%.

Regarding `Cn1cnc2c1CCN(Cc1cccc(C(N)=O)c1)C2`, the Percent Effect is -3.03%.

With `COc1ccc(CN2CC[C@H]3[C@H]2CCN3C(=O)c2cnn(C)c2)cc1`, the Percent Effect was -0.229%.

For the molecule `Cc1cccc(C(=O)N2C[C@@H](OCc3cccnc3)[C@H]3OCCC[C@@H]32)n1`, the Percent Effect is -2%.

On to `CC(C)CCNC(=O)c1sccc1N(C)S(=O)(=O)c1ccccc1`, for which the Percent Effect is 5.12%.

Take `CCOC(=O)CCNC(=O)N1CCN(c2nc3ccccc3n2C)CC1`: the Percent Effect is -4.71%.

For `CNc1nc(C(=O)N2CCCC(c3nccn3CC3CCC3)C2)cs1` (stereo not given), the Percent Effect was 10.9%.

`c1ccc(-c2cc(CN3CCC(c4ccn[nH]4)CC3)on2)cc1`: the Percent Effect is 2.46%.

Regarding `Cc1noc(C(C)C)c1C(=O)NCc1cccc(N(C)C)c1`, the Percent Effect was -3.25%.

As for `Cc1ncccc1NC(=O)[C@H]1C[C@@H]2CCN(Cc3nccs3)C[C@@H]2O1`, the Percent Effect was -3.35%.

For `O=C1CC2(CCCNC2)C(=O)N1Cc1ccc(F)cc1` (stereo not given), the Percent Effect was found to be 3.3%.

For the molecule `CCn1cc(CN(C)S(=O)(=O)c2ccc(NC(C)=O)cc2)cn1`, the Percent Effect was 2.64%.

As for `COCCCNC(=O)CCn1nc(C)c2ccccc21`, the Percent Effect was -2.88%.

As for `Cc1ccsc1C(=O)N1C[C@@H]2CN(Cc3ccoc3)CCO[C@@H]2C1`, the Percent Effect was -1.39%.

For `Cc1cc(N(C)Cc2noc(C)n2)n2nc(C)c(C)c2n1`, the Percent Effect is -0.251%.

As to `Cc1cccc(-c2ccc(C(=O)NCC3CCOC3)c(=O)[nH]2)c1` (stereo not given), the Percent Effect is 7.65%.

A further test concerns the target Shiga toxin 2 (Escherichia coli O157:H7) (UniProt P09385+P09386). Kind of test: E. coli 0.157:H7 Shiga Toxin SOP - stx2 screening assay. It counts as functional. The conditions noted are these: 30 µM. On the set-up: scale not given: direction of the effect not stated beside the values.
In the case of `CSCC(=O)N1CCCC(n2ccnc2C(C)C)C1` (stereo not given), the Percent Effect was determined as 28.1%.

Turning to `c1cnc2c(c1)cc(C1CCOCC1)n2CCN1CCOCC1`, the Percent Effect was 4.5%.

With `CCc1nc(C2CCCN2C(=O)c2cc(C3CC3)[nH]n2)no1` (stereo not given), the Percent Effect is 8.24%.

Regarding `CNS(=O)(=O)c1cccc(CNc2cc(C(F)(F)F)ccn2)c1`, the Percent Effect worked out at 27.2%.

Regarding `CSCC(CCO)NC(=O)Nc1cc(C)ccc1C` (stereo not given), the Percent Effect was -16.3%.

Turning to `Fc1cc(CNCc2ccc3c(c2)CCO3)ccc1N1CCOCC1`, the Percent Effect was -16.1%.

As to `CCn1cnnc1C1CCN(C(=O)c2cc3c(s2)CCC3)CC1`, the Percent Effect was -11.1%.

Turning to `CN1CCOC(CNC(=O)CCCOc2ccccc2F)C1` (stereo not given), the Percent Effect is -33.1%.

Turning to `Cc1csc(N2CCCN(Cc3noc(C)n3)CC2)n1`, the Percent Effect was -19.8%.

On to `O=C(c1cccnc1N1CCOCC1)N1CCCC1Cn1cccn1` (stereo not given), for which the Percent Effect was 31.6%.

For `O=C1CC(c2cccs2)c2snc(C(=O)O)c2N1` (stereo not given), the Percent Effect is -4.3%.

`COc1cccc(CN2CCCC3(CCN(C(=O)c4ccco4)C3)C2)c1` (stereo not given): the Percent Effect was -1.7%.

Turning to `CCN1C(=O)CCC12CCCN(Cc1nccs1)CC2` (stereo not given), the Percent Effect turned out to be 1.68%.

As to `Cc1ccc(CNC(=O)NCc2csc(C)n2)cn1`, the Percent Effect is -8.48%.

As for `O=C(Cn1ccnc1)N1C[C@@H]2CC[C@H](Oc3ccccc3Cl)[C@@H]2C1`, the Percent Effect was found to be 13.9%.

On to `CCc1nc(CN(C)C2CCN(CCS(C)(=O)=O)C2)no1` (stereo not given), for which the Percent Effect is -32.8%.

For the molecule `O=C(CN1CCC(c2ccnn2CCO)CC1)NCc1cccs1`, the Percent Effect was -10%.

In the case of `Cc1nnc(NCC2(c3ccc(Cl)cc3Cl)CCOCC2)c(C#N)c1C`, the Percent Effect is -16.4%.

Take `COc1ccc(NC(=O)Cn2nc(C)c(C)cc2=O)cc1OC`: the Percent Effect is -13.1%.

On to `CCc1noc(CNc2cc(F)ccc2OCC2CCCO2)n1` (stereo not given), for which the Percent Effect is -4.24%.

As to `CN(C)c1ccc(CN(CCCn2ccnc2)Cc2c[nH]cn2)cc1`, the Percent Effect is -38.9%.

Consider `COCC1Cn2nnc(-c3cnn(C)c3)c2CN1Cc1ccc(C)s1` (stereo not given), for which the Percent Effect was -7.17%.

Turning to `O=C1COC2(CCN(C(=O)c3ccco3)CC2)CN1Cc1ccccn1`, the Percent Effect is -3.41%.

Turning to `O=C(c1ccc(Br)o1)N1CCN(Cc2ccc(OC(F)(F)F)cc2)CC1`, the Percent Effect amounted to 16.1%.

`O=C1N(CC2CC2)CCC12CCN(c1ncccn1)CC2`: the Percent Effect is -4.25%.

Take `Cn1cnc2c1CCN(Cc1cccc(C(N)=O)c1)C2`: the Percent Effect was -13.1%.

On to `COc1ccc(CN2CC[C@H]3[C@H]2CCN3C(=O)c2cnn(C)c2)cc1`, for which the Percent Effect was -7.37%.

In the case of `Cc1cccc(C(=O)N2C[C@@H](OCc3cccnc3)[C@H]3OCCC[C@@H]32)n1`, the Percent Effect was -30.7%.

`CC(C)CCNC(=O)c1sccc1N(C)S(=O)(=O)c1ccccc1`: the Percent Effect was -20%.

On to `CCOC(=O)CCNC(=O)N1CCN(c2nc3ccccc3n2C)CC1`, for which the Percent Effect is -68.4%.

`CNc1nc(C(=O)N2CCCC(c3nccn3CC3CCC3)C2)cs1` (stereo not given): the Percent Effect amounted to 2.21%.

For `c1ccc(-c2cc(CN3CCC(c4ccn[nH]4)CC3)on2)cc1`, the Percent Effect was -49.6%.

As for `Cc1noc(C(C)C)c1C(=O)NCc1cccc(N(C)C)c1`, the Percent Effect was 13.2%.

`Cc1ncccc1NC(=O)[C@H]1C[C@@H]2CCN(Cc3nccs3)C[C@@H]2O1`: the Percent Effect turned out to be 0.675%.

Turning to `O=C1CC2(CCCNC2)C(=O)N1Cc1ccc(F)cc1` (stereo not given), the Percent Effect was -4.45%.

As to `CCn1cc(CN(C)S(=O)(=O)c2ccc(NC(C)=O)cc2)cn1`, the Percent Effect was -65.2%.

With `COCCCNC(=O)CCn1nc(C)c2ccccc21`, the Percent Effect is -11.5%.

Regarding `Cc1ccsc1C(=O)N1C[C@@H]2CN(Cc3ccoc3)CCO[C@@H]2C1`, the Percent Effect is -11.7%.

Consider `Cc1cc(N(C)Cc2noc(C)n2)n2nc(C)c(C)c2n1`, for which the Percent Effect is -8.78%.

On to `Cc1cccc(-c2ccc(C(=O)NCC3CCOC3)c(=O)[nH]2)c1` (stereo not given), for which the Percent Effect was 15.2%.

For the origin of these results see ChEMBL document CHEMBL3988442, “University of Dundee, Small-Polar-MMV Screening Library” (2021).
